From the supplement of paper PMC6555819

Assays:
Assay in all cases: PBM binding z-score (relative to random genomic background probes); higher = stronger binding; sequences stand for … in GC…GCGATTGACAGCGTAGAATGAAGG
[1] = system: FXR:RXRa (NR concentration 270 nM, RXRa partner concentration 90 nM)
In short: (§1)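 The probes on custom Agilent 4×180K protein-binding microarrays were double-stranded, with 34-nt variable regions bearing direct-repeat seeds, single-nucleotide variants, half-site ablations and random human genomic background sequences. Incubation lasted 1 h with ligand-free nuclear receptor dimers in PBS pH 7.4, 2% milk, 0.02% Triton X-100, 1 mM DTT, 0.2 mg/mL BSA and 0.4 mg/ml salmon testes DNA. Antibodies against each partner (one per run) detected bound dimers, and fluorescence scans were regression-normalized. Binding z-scores take the random background probes as reference.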

[2] = system: LXRa:RXRa (NR concentration 270 nM, RXRa partner concentration 90 nM)
In short: as §1

[3] = system: LXRa homodimer (NR concentration 270 nM)
In short: as §1

[4] = system: LXRb:RXRa (NR concentration 270 nM, RXRa partner concentration 90 nM)
In short: as §1

[5] = system: LXRb homodimer (NR concentration 270 nM)
In short: as §1

[6] = system: PPARa:RXRa (NR concentration 270 nM, RXRa partner concentration 90 nM)
In short: as §1

[7] = system: PPARg:RXRa (NR concentration 180 nM, RXRa partner concentration 90 nM)
In short: as §1

[8] = system: PPARg:RXRa 270nM:90nM, anti-RXR (NR concentration 270 nM, RXRa partner concentration 90 nM)
In short: as §1

[9] = system: PPARg:RXRa 30nM:10nM, anti-RXR (NR concentration 30 nM, RXRa partner concentration 10 nM)
In short: as §1

[10] = system: PPARg:RXRa 90nM:30nM, anti-RXR (NR concentration 90 nM, RXRa partner concentration 30 nM)
In short: as §1

[11] = system: PPARg:RXRa DBDmut IVT, anti-RXR (DBD mutation: RXRa K156A/R161A, NR concentration 270 nM, RXRa partner concentration 90 nM)
In short: as §1

[12] = system: PPARg:RXRa IVT, anti-PPARg (NR concentration 270 nM, RXRa partner concentration 90 nM)
In short: as §1

[13] = system: PPARg DBDmut:RXRa IVT, anti-PPARg (DBD mutation: PPARg1 K132A/R137A, NR concentration 270 nM, RXRa partner concentration 90 nM)
In short: as §1

[14] = system: PPARg DBDmut IVT, anti-PPARg (DBD mutation: PPARg1 K132A/R137A, NR concentration 270 nM)
In short: as §1

[15] = system: PPARg homodimer (NR concentration 180 nM)
In short: as §1

[16] = system: PXR:RXRa (NR concentration 270 nM, RXRa partner concentration 90 nM)
In short: as §1

[17] = system: PXR homodimer (NR concentration 270 nM)
In short: as §1

[18] = system: RARa:RXR (NR concentration 270 nM, RXRa partner concentration 90 nM)
In short: as §1

[19] = system: RARa homodimer (NR concentration 270 nM)
In short: as §1

[20] = system: RARb:RXRa (NR concentration 270 nM, RXRa partner concentration 90 nM)
In short: as §1

## CGTCAAAGATCAACTAAGGTAACGTAAAGCACGC
[1]
  PBM binding z-score: 1.52
[2]
  PBM binding z-score: 0.952
[3]
  PBM binding z-score: 0.0696
[4]
  PBM binding z-score: 0.635
[5]
  PBM binding z-score: -0.0274
[6]
  PBM binding z-score: 1.19
[7]
  PBM binding z-score: 0.897
[8]
  PBM binding z-score: 0.957
[9]
  PBM binding z-score: 0.274
[10]
  PBM binding z-score: 0.711
[11]
  PBM binding z-score: -0.00407
[12]
  PBM binding z-score: 0.5
[13]
  PBM binding z-score: 0.6
[14]
  PBM binding z-score: 0.489
[15]
  PBM binding z-score: 0.91
[16]
  PBM binding z-score: 1.32
[17]
  PBM binding z-score: 0.224
[18]
  PBM binding z-score: 1.52
[19]
  PBM binding z-score: 0.595
[20]
  PBM binding z-score: 0.548

## TCTGCTAGGTCAGTTGGTCAGCCAACGAGCTGCC
[1]
  PBM binding z-score: 0.772
[2]
  PBM binding z-score: 0.762
[3]
  PBM binding z-score: -0.677
[4]
  PBM binding z-score: 0.196
[5]
  PBM binding z-score: -0.0137
[6]
  PBM binding z-score: 1.52
[7]
  PBM binding z-score: 0.643
[8]
  PBM binding z-score: 1.9
[9]
  PBM binding z-score: 1.52
[10]
  PBM binding z-score: 1.51
[11]
  PBM binding z-score: 2.34
[12]
  PBM binding z-score: 2.92
[13]
  PBM binding z-score: 2.07
[14]
  PBM binding z-score: 0.334
[15]
  PBM binding z-score: 0.252
[16]
  PBM binding z-score: 0.152
[17]
  PBM binding z-score: -0.764
[18]
  PBM binding z-score: 0.399
[19]
  PBM binding z-score: -1.63
[20]
  PBM binding z-score: 3.3

## AGAATGAGGTTACCAAAGATCAGCGAAACGCTTG
[1]
  PBM binding z-score: 1.92
[2]
  PBM binding z-score: 6.09
[3]
  PBM binding z-score: -0.342
[4]
  PBM binding z-score: 3.38
[5]
  PBM binding z-score: -0.405
[6]
  PBM binding z-score: 3.24
[7]
  PBM binding z-score: 2.63
[8]
  PBM binding z-score: 2.59
[9]
  PBM binding z-score: 0.865
[10]
  PBM binding z-score: 1.64
[11]
  PBM binding z-score: 4.05
[12]
  PBM binding z-score: 3.33
[13]
  PBM binding z-score: 1.77
[14]
  PBM binding z-score: 0.58
[15]
  PBM binding z-score: 0.597
[16]
  PBM binding z-score: 1.32
[17]
  PBM binding z-score: -0.226
[18]
  PBM binding z-score: 2.13
[19]
  PBM binding z-score: 0.0511
[20]
  PBM binding z-score: 2.08

## GGAACGAGGGCAAGTTGATAGAAGAGTTTGATGG
[1]
  PBM binding z-score: 0.705
[2]
  PBM binding z-score: 0.396
[3]
  PBM binding z-score: -0.176
[4]
  PBM binding z-score: 0.213
[5]
  PBM binding z-score: -0.242
[6]
  PBM binding z-score: 1.41
[7]
  PBM binding z-score: 1.29
[8]
  PBM binding z-score: 0.969
[9]
  PBM binding z-score: 0.173
[10]
  PBM binding z-score: 0.351
[11]
  PBM binding z-score: 3.6
[12]
  PBM binding z-score: 2.75
[13]
  PBM binding z-score: -0.45
[14]
  PBM binding z-score: 0.0544
[15]
  PBM binding z-score: 0.482
[16]
  PBM binding z-score: 0.801
[17]
  PBM binding z-score: 0.693
[18]
  PBM binding z-score: 0.45
[19]
  PBM binding z-score: 0.336
[20]
  PBM binding z-score: 2.64

## CGTCCAAGGTCGTAGGAGGTCAGTGAAGACAGAT
[1]
  PBM binding z-score: 4.38
[2]
  PBM binding z-score: 4.75
[3]
  PBM binding z-score: 1.14
[4]
  PBM binding z-score: 3.33
[5]
  PBM binding z-score: -0.833
[6]
  PBM binding z-score: 4.12
[7]
  PBM binding z-score: 1.79
[8]
  PBM binding z-score: 2.5
[9]
  PBM binding z-score: 0.257
[10]
  PBM binding z-score: 1.32
[11]
  PBM binding z-score: 0.632
[12]
  PBM binding z-score: 1.67
[13]
  PBM binding z-score: -0.489
[14]
  PBM binding z-score: -0.725
[15]
  PBM binding z-score: 2.21
[16]
  PBM binding z-score: 5.77
[17]
  PBM binding z-score: 1.8
[18]
  PBM binding z-score: 4.37
[19]
  PBM binding z-score: 0.332
[20]
  PBM binding z-score: 3.82

## ACAGACAGGTCAGTGAAGGTAACTCAGCTGGACG
[1]
  PBM binding z-score: 2.55
[2]
  PBM binding z-score: 1.83
[3]
  PBM binding z-score: -0.374
[4]
  PBM binding z-score: 1.07
[5]
  PBM binding z-score: -0.266
[6]
  PBM binding z-score: 2.47
[7]
  PBM binding z-score: 1.18
[8]
  PBM binding z-score: 1.05
[9]
  PBM binding z-score: -0.166
[10]
  PBM binding z-score: 0.444
[11]
  PBM binding z-score: 0.901
[12]
  PBM binding z-score: 1.22
[13]
  PBM binding z-score: -0.0695
[14]
  PBM binding z-score: -0.218
[15]
  PBM binding z-score: 0.397
[16]
  PBM binding z-score: 1.57
[17]
  PBM binding z-score: -0.149
[18]
  PBM binding z-score: 1.78
[19]
  PBM binding z-score: 0.123
[20]
  PBM binding z-score: 3.51

## CCTCGGGGGACAGAAGGTCAGAGCTGTCCGCTTT
[1]
  PBM binding z-score: 2.39
[2]
  PBM binding z-score: 3.78
[3]
  PBM binding z-score: 0.464
[4]
  PBM binding z-score: 3.58
[5]
  PBM binding z-score: 2.95
[6]
  PBM binding z-score: 3.5
[7]
  PBM binding z-score: 0.517
[8]
  PBM binding z-score: 2.66
[9]
  PBM binding z-score: 0.439
[10]
  PBM binding z-score: 1.51
[11]
  PBM binding z-score: 0.436
[12]
  PBM binding z-score: 1.38
[13]
  PBM binding z-score: 1.67
[14]
  PBM binding z-score: -0.683
[15]
  PBM binding z-score: 1.59
[16]
  PBM binding z-score: 2.99
[17]
  PBM binding z-score: 0.0976
[18]
  PBM binding z-score: 3.08
[19]
  PBM binding z-score: -0.112
[20]
  PBM binding z-score: 3.34
